Source: PubChem BioAssay (National Center for Advancing Translational Sciences (NCATS))
Most compounds without a hit are left out; they make up all but 7.9% or so of the library.
KB-3-1 cytotox – qHTS assay for MDR1-selective chemotherapeutics: Primary screen using the parental adenocarcinoma cell KB-3-1; actives 1.4% (n = 400,000); KB-3-1 viability, CellTiter-Glo ATP luminescence, 72 h; AID 1347075, 2019; Potency, µM (top dose mostly 46.1 µM), hits mostly cytotoxic; further: on the % scale 0 is the no-effect control and ±100 the full control effect; nearly all actives have a fitted effect of over 60% in size
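Using CellTiter-Glo luminescence, growth of non-resistant KB-3-1 adenocarcinoma cells is assessed 72 h after pin-tool compound addition at 37 °C. Normalized responses across the concentration series yield fitted curves.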
HT1080NT lethal – qHTS for induction of synthetic lethality in tumor cells producing 2HG: qHTS for the HT-1080-NT fibrosarcoma cell line; HT-1080-NT fibrosarcoma viability, CellTiter-Glo ATP luminescence, 48 h; Potency, µM (doses to about 46.1 µM), for inactives: at the top dose activity, negative = less viability, most hits filed as cytotoxic; actives 1.6% (n = 360,000);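 further: NT is the 2HG producing partner of a matched IDH1 knockdown line; 0% = DMSO-treated cells and -100% = media-only wells without cells; nearly all actives have a fitted effect of over 55% in size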
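Viability by CellTiter-Glo luminescence after 48 h compound exposure at 37C of HT-1080-NT cells (750/well, RPMI, 5% FBS). % activity scaled between DMSO wells and medium-only wells, then curve-fitted and categorized by curve class.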
SW480 rerep – A quantitative high throughput screen for small molecules that induce DNA re-replication in SW480 colon adenocarcinoma cells. actives 1.8% (n = 340,000). AID 624297, 2012. Potency, µM (titrated, usually from 46.1 µM), for inactives: top-dose re-replication activation, hits mostly activators. SW480 DNA re-replication, Hoechst DNA content imaging, 48 h; further: % of control where 0% means no effect; nearly all actives have a fitted effect of over 55% in size
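Hoechst fluorescence of nuclei (405 nm excitation, 500-530 nm emission) measured by plate-scanning imager after 48 hr compound exposure at 37 C; re-replication scored as increased number of nuclei with elevated intensity.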
HT1080 IDH1KD tx – qHTS for induction of synthetic lethality in tumor cells producing 2HG: qHTS for the HT-1080-IDH1KD cell line; HT-1080 IDH1 knockdown viability, ATP luminescence, 48 h; Potency, µM (doses to about 46.1 µM), for inactives: at the highest dose activity, negative = toxicity, usual class: cytotoxic; actives 2% (n = 360,000); AID 686971, 2013;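 further: 0% = DMSO wells and -100% = cell-free medium wells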
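Assay cells: HT-1080 with IDH1 knockdown, 750 per well, RPMI/5% FBS. Exposure: 48 h at 37 °C following 2 h pre-incubation. Read: CellTiter-Glo luminescence; fitted concentration-response, curve class assigned.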
MCF10A rereplic – A quantitative high throughput screen for small molecules that induce DNA re-replication in MCF 10a normal breast cells. MCF 10A DNA re-replication, Hoechst nuclear intensity, 48 h. Potency, µM (top dose mostly 46.1 µM), for inactives: at the highest dose activity, positive = re-replication, hits mostly activators. actives 2.9% (n = 350,000). AID 624296, 2012; further: % of control where 0% means no effect; nearly all actives have a fitted effect of over 50% in size
KB-V1 cytotox – qHTS assay for MDR1-selective chemotherapeutics: Primary screen using the drug-selected MDR subline cells KB-V1 | KB-V1 MDR cells viability, CellTiter-Glo, 72 h | Potency, µM (doses to about 46.1 µM), hits mostly cytotoxic | actives 3.4% (n = 400,000); further: on the % scale 0 is the no-effect control and ±100 the full control effect; nearly all actives have a fitted effect of over 60% in size
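Readout: CellTiter-Glo luminescence, 10 min after addition. Cells: KB-V1 MDR subline, 72 h at 37 degrees C with compound. Analysis: corrected, normalized data fitted to concentration-effect curves.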
* = called active by the depositor; i = inactive; ? = inconclusive; . = not tested or not shown; [ ] = another dose, or the depositor's remark. The call rests on the fitted dose curve; in most records, active means well fitted curve in the direction sought with a large enough effect; inconclusive means small, poorly fitted or top-dose-only effect, or another doubt; inactive means no such curve, though single readings can be large; an effect the other way counts as inactive or inconclusive. Potency means the concentration at half of the fitted maximal effect.

SMILES	KB-3-1 cytotox	HT1080NT lethal	SW480 rerep	HT1080 IDH1KD tx	MCF10A rereplic	KB-V1 cytotox
CCC(NC(=O)c1ccc2nc(Cc3ccc(OC)cc3)oc2c1)c1ccncc1 (stereo unspecified)	?	?	-16%	21µM*	?	i
Cc1ccc(C(=O)Nc2ccccc2N2CCCCC2)cc1[N+](=O)[O-]	?	10%	?	2%	2%	?
O=C(CN1CCN(S(=O)(=O)c2ccc(Br)s2)CC1)NC1CCCCC1	i	5%	-2%	2%	-1%	10µM*
COc1cc2ccccc2cc1C(=O)N/N=C/c1cccnc1	16µM*	-12%	1%	?	-2%	?
CS(=O)(=O)c1ccc(/C=C2\C=Cc3ccccc32)cc1	i	.	.	.	.	i
S=c1[nH]c2ccccc2n1CCc1ccccc1	i	.	.	.	.	i
Cc1ccc(/C=N/NC(=O)c2nnn(-c3nonc3N)c2CSc2ccc(Cl)cc2)o1	i	15%	-17%	10%	2%	i
CCc1ccc(C(=O)CSc2nc3cc(S(=O)(=O)N4CCOCC4)ccc3n2CC)cc1	i	1%	13%	-2%	-2%	21µM*
Cc1cccc(-n2ncc3c(N)ncnc32)c1	?	-2%	1%	-7%	-2%	8.2µM*
CCCCCCN[C@H]1CCC2C3CC=C4C[C@@H](O)CC[C@]4(C)C3CC[C@@]21C (stereo partly specified)	?	-11%	8.2µM*	?	?	?
CCN(CC)c1nc(Oc2ccc(C(=O)NN)cc2)nc(Oc2ccc(C(=O)NN)cc2)n1	i	-5%	2%	-3%	1%	i
CN1CCN(c2ccc(NC(=O)CSc3nnnn3-c3ccccc3Cl)cc2)CC1	i	2%	21µM*	5%	?	i
COc1ccc(OC)c(NC(=O)CSC2=Nc3ccccc3C3=NC(CC(=O)NCc4ccc5c(c4)OCO5)C(=O)N23)c1 (stereo unspecified)	i	.	.	.	.	i
CC(=O)N1CCC2(CC1)NC(=O)N(c1ccccc1)N2	i	5.2µM*	8%	4.1µM*	7%	i
CCc1nc2ccccc2c(=O)n1NC(=O)c1c(O)c2ccccc2[nH]c1=O	?	11%	16%	7%	?	2.9µM*
COc1ccc(Cc2c(-c3ccco3)nc3ccc(Br)cn23)c(C)c1	i	?	.	21µM*	.	i
Cc1cc(C)n2nc(SCc3nnc(SCCCCl)o3)nc2n1	i	-3%	-1%	23%	?	?
NS(=O)(=O)c1cccc(NC(=O)CSc2nnc(NC3CC3)s2)c1	i	1%	.	-1%	.	i
COc1cccc(Nc2nc(N)nc(C(F)(F)F)n2)c1	i	-29%	-4%	?	?	?
CCn1cc(/C=C(\NC(=O)c2ccccc2Cl)C(=O)NCCCn2ccnc2)c2ccccc21	i	.	.	.	.	?
Nc1cc(=O)[nH]c(SCC(=O)N2CCN(S(=O)(=O)c3ccc4ccccc4c3)CC2)n1	i	-8%	2%	-1%	3%	i
COc1cc(OC)c(/C=C/c2cc(/C=C/c3c(OC)cc(OC)cc3OC)[n+](C)c3ccccc23)c(OC)c1	23µM*	.	.	.	.	i
Oc1c(C(c2ccccc2Cl)N2CCCC2)ccc2cccnc12 (stereo unspecified)	13µM*	?	-4%	?	?	i
Cc1sc2nc(CSCC(=O)Nc3ccccc3C#N)[nH]c(=O)c2c1C	i	0%	7%	1%	21%	21µM*
CCOc1ccc(-c2cn3c(n2)sc2cc(C(=O)NCCc4ccc(OC)cc4OC)ccc23)cc1	i	.	.	.	.	i
SMILES	KB-3-1 cytotox	HT1080NT lethal	SW480 rerep	HT1080 IDH1KD tx	MCF10A rereplic	KB-V1 cytotox
NC1=NC(=O)S/C1=C\c1ccc(F)cc1	i	23µM*	-1%	?	6%	i
COC(=O)C1[C@H]2SC(C)(C)C(C(=O)OC)N2C(=O)N1Cc1ccccc1 (stereo partly specified)	i	.	.	.	.	i
Cc1ccc(OCc2cc(C(=O)N3CCc4[nH]cnc4C3c3ccccn3)no2)cc1C (stereo unspecified)	i	-2%	-4%	-9%	1%	i
NC(N)=NCCCS(=O)(=O)Nc1ccc(Nc2c3ccccc3nc3cc([N+](=O)[O-])ccc23)cc1	15µM*	9%	-1%	17%	3%	?
CCc1c(C)sc(NC(=O)c2cc(CC(C)C)on2)c1C#N	i	8%	-10%	1%	11%	i
O=C(NNC(=O)c1cc(-c2ccc(Cl)cc2Cl)nc2ccccc12)Nc1ccccc1	?	?	?	?	?	23µM*
COC(=O)[C@@H]1N2C(=O)[C@@H](NC(=O)C(C)Oc3ccccc3)[C@H]2SC1(C)C (stereo partly specified)	i	.	.	.	.	i
CCc1nc(SCC(=O)N2CCCc3ccccc32)c2oc3ccccc3c2n1	?	-7%	-5%	-23%	16µM*	10µM*
CC[n+]1ccccc1/C=C/c1ccc(N(C)C)cc1	1.3µM*	?	-4%	18µM*	?	i
CCOc1ccccc1NC(=O)CSc1nnnn1-c1ccccc1	i	-10%	-1%	-13%	-4%	9.2µM*
